# From PubChem
# KB-3-1 tox: KB-3-1 parental cell cytotoxicity; KB-3-1 viability, CellTiter-Glo ATP luminescence, 72 h; Potency, µM (highest dose often 46.1 µM), usual class: cytotoxic; actives 1.4% (n = 400,000); also: % is scaled to controls: 0 for no effect and ±100 for the full control effect; nearly all actives have a fitted effect of over 60% in size
#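 Cytotoxicity in the drug-sensitive parental line KB-3-1 was scored as loss of CellTiter-Glo luminescence following 72 h incubation with compound. Values come from curve fitting of normalized concentration-response data.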
# KB-V1 MDR tox: kills drug-selected multidrug resistant KB-V1 cells. KB-V1 MDR cells viability, CellTiter-Glo, 72 h. Potency, µM (titrated, usually from 46.1 µM), usual class: cytotoxic. actives 3.4% (n = 400,000); also: % is scaled to controls: 0 for no effect and ±100 for the full control effect; nearly all actives have a fitted effect of over 60% in size
#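 qHTS viability screen in drug-selected KB-V1 MDR cells: 72 h compound treatment at 37 degrees C, ATP luminescence end point.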
# MCF10A rereplic: induces DNA re-replication in MCF 10a normal breast cells | MCF 10A DNA re-replication, Hoechst nuclear intensity, 48 h | Potency, µM (top dose mostly 46.1 µM), without a hit: at the top dose activity, positive = re-replication, most hits filed as activators | actives 2.9% (n = 350,000); also: % of control where 0% means no effect; nearly all actives have a fitted effect of over 50% in size
# PINK1 modulator: changes PINK1 expression; PINK1 immunofluorescence, high-content cytometry, 24 h; actives 0.2% (n = 410,000); Potency, µM (doses to about 76.6 µM), inactives show at the top dose activation (PINK1 increase), hits mostly activators; active = well fitted activation curve with a large enough effect; inconclusive = small, poorly fitted or top-dose-only effect; cell line not stated here; also: % of control where 0% means no effect; nearly all actives have a fitted effect of over 65% in size
#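 Decision-based qHTS: stable cells, 24 h exposure to five compound concentrations, CCCP as control. Fixed cells stained for PINK1 plus nuclear, mitochondrial and cell markers, cytometer read.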
# SW480 rerep: induces DNA re-replication in SW480 colon adenocarcinoma cells; AID 624297; SW480 DNA re-replication, Hoechst DNA content imaging, 48 h; actives 1.8% (n = 340,000); Potency, µM (titrated, usually from 46.1 µM), for the others: at the top dose re-replication activation, usual class: activators; also: % of control where 0% means no effect; nearly all actives have a fitted effect of over 55% in size
#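 SW480 cells exposed to compounds for 48 hr at 37 C, 5% CO2, then Hoechst-stained 40 min. Nuclear DNA content imaged by fluorescence scanning (405 nm excitation, 500-530 nm emission); re-replication scored as increased high-intensity nuclei.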
# Active calls of the source: *; i = inactive; ? = inconclusive; . = no result given; [ ] = remark or other dose. Sampled rows, rich in hits. Any-hit rate of the full collection: about 6.7%. Unless noted, calls follow the shape of the dose curve; as a rule, active = well fitted curve in the direction sought with a large enough effect; inconclusive = small, poorly fitted or top-dose-only effect, or another doubt; inactive = no such curve, though single readings can be large; an effect the other way counts as inactive or inconclusive. Potency is read from the fitted curve at half-maximal effect.
SMILES,KB-3-1 tox,KB-V1 MDR tox,MCF10A rereplic,PINK1 modulator,SW480 rerep
Cc1ccc(-c2nnc(CSc3nnc(COc4ccccc4)n3-c3ccc(C)cc3)o2)cc1,i,?,23µM*,-3%,?
Cc1ccc(-n2nnnc2Sc2ccc(S(=O)(=O)NCCN(C)C)cc2[N+](=O)[O-])cc1,i,?,?,-1%,8.2µM*
CC1(C(=O)NCCc2ccccc2)Cc2c(-c3cccc(C(F)(F)F)c3)ccnc2O1 (configuration not stated),?,?,.,-1%,.
Cc1ccc(C)c(NC(=O)CSc2nnc(NC(=O)Nc3ccccc3)s2)c1,.,.,.,3%,.
COc1cc(CN2CCOc3ccc(CN4CCC(O)(c5cccnc5)CC4)cc3C2)cc(OC)c1,.,.,.,0%,.
CC(Cc1cccs1)NC(=S)Nc1ccc(Cl)c(Cl)c1 (configuration not stated),i,i,?,?,17%
CCn1c2ccccc2c2cc(/C=C3/C=Cc4ccccc43)ccc21,?,?,.,10%,.
CN(C)c1ccc(/C=N/OC(=O)Nc2ccccc2Cl)cc1,23µM*,?,1%,4%,-1%
COC(=O)c1ccc(N2CCOCC2)c(NC(=O)c2cc3ccccc3o2)c1,i,i,-12%,-2%,2%
Cc1cccnc1NC(=O)c1ccc([N+](=O)[O-])o1,i,i,0%,0%,?
CCOC(=O)c1c(-c2ccc(C)cc2)csc1NC(=O)CCSc1nnc2ccccn12,i,16µM*,?,2%,-2%
Cc1cc(NC(=O)/C=C/c2ccc(F)cc2)n(-c2nc3ccccc3[nH]2)n1,i,i,?,5%,2%
CC1=CC(C)(C)N(S(=O)(=O)c2ccc(F)cc2)c2ccccc21,i,i,?,7%[38.3 µM],21µM*
CCOC(=O)c1ccccc1NC(=O)C1CC(=O)N(C(C)(C)C)C1 (configuration not stated),i,i,1µM*,0%,-35%
COc1ccc(CC(=O)N(C)CC(=O)Nc2ccc(F)cc2)cc1S(=O)(=O)N1CCOCC1,i,i,1%,0%,3%
Cc1ccc2nc3c(c(Nc4ccc(C)c(C)c4)c2c1)CCC3,i,18µM*,.,?,.
O=C(Nc1ccncc1)C1c2ccccc2Oc2ccccc21,i,15µM*,-1%,-4%,-3%
O=C(COC(=O)c1ccc(NS(=O)(=O)c2cccs2)cc1O)NCc1ccccc1,5.8µM*,13µM*,2.3µM*,4%,7.3µM*
CCn1c(/C=C/c2cccc([N+](=O)[O-])c2)nc2ccccc2c1=O,?,21µM*,15%,3%,3%
COc1ccc2[nH]c(C)c(CCNC(=S)Nc3cc(C)cc(C)c3)c2c1,i,i,0%,2%,?
CC(=O)c1ccc(F)c(-c2cc(C)cc3c2OC(CNC(=O)c2cnc4ccccn4c2=O)C3)c1 (configuration not stated),.,.,.,1%,.
CC1(C(=O)O)CCCN1C(=O)c1cccc2ccccc12 (configuration not stated),i,i,.,0%,.
COC(=O)[C@@]12C[C@@H](CC(=O)NCC34CC5CC(CC(C5)C3)C4)C(=O)N(Cc3ccccc3)C1=CCC(C)(C)C2,?,23µM*,.,.,.
CC(C)Oc1ccc(CNC(=O)c2cnc3sc(N4CCCCCC4)nn3c2=O)cc1,.,.,.,1%,.
Cc1cc(Cl)c(S(=O)(=O)Nc2ccc(S(=O)(=O)N3CCOCC3)cc2)cc1OCC(N)=O,i,i,14%,-1%,-68%
SMILES,KB-3-1 tox,KB-V1 MDR tox,MCF10A rereplic,PINK1 modulator,SW480 rerep
CCn1c(C(=O)NCc2cc(Br)ccc2OC)cc2oc3ccccc3c21,.,.,.,2%,.
COc1cccc(C2=NOC(C(=O)NCc3ccco3)C2)c1 (configuration not stated),23µM*,21µM*,4.1µM*,8%,?
O=S(=O)(Nn1cnnc1)c1ccc(F)cc1,i,i,2.3µM*,-4%,27%
Cc1ccc(S(=O)(=O)N2CCCC2C(=O)Nc2nc3c(s2)CCCC3)cc1 (configuration not stated),?,i,18%,-1%,7%
COc1ccccc1CNc1nc2nc(C)c(Cl)c(C)n2n1,i,i,.,-1%,.
Cn1c(=O)c2c(nc(NCC3CCCC(CN)C3)n2Cc2ccc(Cl)cc2Cl)n(C)c1=O (configuration not stated),?,?,?,0%,4.1µM*
COc1ccc(C(=O)c2cnc3ccccc3c2-c2ccccc2)cc1,23µM*,18µM*,18µM*,0%,?
